# SKKanGAS inh – inhibitors of SKKanGAS S. pyogenes growth in kanamycin (SK-promoter or general growth effect) | BacTiter-Glo, 6 h | inhibition, % at 7.5 µM | 300,000 compounds, 1.3% hits | AID 1662;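 active = mean replicate score, as percent of positive control median, at least 50; inconclusive = mean below 50 but one replicate at or above 50; inactive = mean and every replicate below 50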;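 also: strain carries kanamycin resistance gene driven by streptokinase promoter and grows in 40 µg/ml kanamycin; loss of luminescence reflects streptokinase promoter inhibition or plain growth inhibition; 0% = median of DMSO wells and 100% = positive control at its reference dose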
# Platelet DG rel – modulates dense granule release in human platelets; human platelet-rich plasma, SFLLRN dense granule ATP release, luminescence; inhibition, %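 (compounds screened at 7.5 µM in platelet-rich plasma)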; 300,000 compounds, 0.22% hits; AID 1663;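 active = mean replicate score, as percent of positive control, at or above 50; inconclusive = mean below 50 but at least one replicate at or above 50; inactive = mean and every replicate below 50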
# Yeast superoxide – lowers age-related superoxide in aged yeast cells; superoxide response (% of plate mean), % at 10 µM; 330,000 compounds, 0.18% hits; S. cerevisiae aged cells, superoxide DHE fluorescence; hits give low values;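 active = superoxide response under a set limit, about three screen SD below normal, cut at about 65% in these data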;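 also: yeast aged for seven days with compound at 30 °C before DHE staining; 100% = average MFI of all compound-treated wells on the plate with controls excluded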
# PolyA inh – yeast polyadenylation inhibition; S. cerevisiae SKY197-pL101 polyadenylation reporter, beta-gal luminescence; efflux-impaired pdr1/pdr3 knockout yeast; score 100 = 6 SD above DMSO; activity score, % at 12 µM; 300,000 compounds, 0.02% hits;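 active = lowest replicate activity score at least 50, where 100 means six control SD above control mean; inconclusive = lowest score under 50 but half or more replicates reach 50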;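 also: yeast exposed to compound for 9 h at 30 °C; higher score means more reporter readthrough which indicates perturbed polyadenylation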
# Calb FLC – affects C. albicans growth with fluconazole. AID 1979. growth inhibition, % (concentration not given with the values). 300,000 compounds, 0.57% hits. C. albicans CaCi-2 (fluconazole-resistant clinical isolate) + fluconazole, Alamar Blue growth, 48 h;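 active = growth inhibition above about 58% in most replicates, limit read from the data, passing the limit was not always enough; inconclusive = exactly half the replicates above a set limit; inactive = most replicates below a set limit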;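 also: all wells also contain fluconazole at 8 µg/ml as a sub-toxic cotreatment; 0% = median of DMSO wells and 100% = median of geldanamycin control wells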
# * hit, by the source's call; ? = inconclusive; nt = no result shown. Compounds with a hit are over-represented: about 2% of the library has one in this group of screens.
SMILES,SKKanGAS inh,Platelet DG rel,Yeast superoxide,PolyA inh,Calb FLC
O=C(CSc1nc(=O)n(CCCN2CCOCC2)c2c1CCC2)Nc1ccc([N+](=O)[O-])cc1,-4,3,110,-6,4
CCCCC(=O)NC(c1ccccc1)c1ccc2cccnc2c1O (stereo unspecified),16,-1,94,-8,89*
O=C(NC(=S)NNC(=O)c1ccccc1O)c1ccc([N+](=O)[O-])cc1,16,-2,93,6,2
O=C(Nc1ccc(NC(=O)c2cccc([N+](=O)[O-])c2)cc1)c1cccc([N+](=O)[O-])c1,3,-7,105,3,12
COC(=O)CN1C(c2ccccc2)=Nc2ccc(Cl)cc2C1c1ccccc1 (stereo unspecified),-9,-6,83,11,7
O=C(Nc1ccc(Cl)cc1)Nc1ccc(Cl)c(Cl)c1,nt,nt,124,nt,nt
O=C1/C(=C/c2ccc(O)c(O)c2)SC(=S)N1Nc1ccccc1,9,15,nt,-3,114*
O=C(COc1ccc(Cl)cc1Cl)NN1C(=O)C2C3C=CC(C3)C2C1=O (stereo unspecified),1,8,93,5,0
COc1cc(C)ccc1OCc1cc(C(=O)N2CCN(C)C[C@@H]2c2ccccc2)no1,-9,12,119,2,-2
CCN(CC)c1ccc(/C=C/C(=O)c2cccnc2)cc1,-2,1,119,-9,93*
Cc1ccc(Nc2cc(C)nc3ncnn23)c(Cl)c1,-3,0,94,-5,1
Oc1c(C(Nc2cccc(C(F)(F)F)c2)c2cccnc2)ccc2cccnc12 (stereo unspecified),?,-3,81,22,96*
COc1ncnc2sc(-c3ccccc3)cc12,5,61*,114,-3,-6
O=C(Cn1nnc(-c2ccccc2)n1)N/N=C/c1cc([N+](=O)[O-])ccc1O,101*,13,118,-42,-3
O=C(NC(CSSCC(NC(=O)c1ccccc1)C(=O)O)C(=O)O)c1ccccc1 (stereo unspecified),-1,6,80,-24,-4
CCc1cccc(C)c1NC(=O)c1cc(C)oc1C,1,2,109,-5,-2
O=C(O)c1cccc(-c2ccc(/C=N/Nc3ccc([N+](=O)[O-])cc3)o2)c1,8,7,95,-17,-5
CCOC(=O)C(=O)NN=C(c1ccccc1)c1ccccc1,-3,5,106,-12,4
O=C1CSc2ccc(C(=O)Nc3cccc(S(=O)(=O)Nc4ccc(Br)cc4)c3)cc2N1,73*,-7,97,-6,-1
COc1ccc(N2C(=O)CC(Sc3nnnn3-c3ccc(F)cc3)C2=O)cc1 (stereo unspecified),nt,20,109,nt,-4
CC(C)(C)NC(=S)N/N=C\c1ccc(-c2ccc([N+](=O)[O-])cc2)o1,3,-7,97,4,37
S=c1[nH]nc(-c2cc(-c3ccccc3)n[nH]2)n1/N=C/c1ccc(Br)s1,60*,0,113,7,11
COc1ccc(NC(=O)CNC(=O)c2nn(-c3ccc(OC)cc3OC)c(=O)c3ccccc23)c(OC)c1,4,3,104,17,93*
COc1cc(NS(=O)(=O)c2ccc(C)cc2)c2ncccc2c1,82*,0,98,-25,?
COc1ccc(C2CC(O)(c3ccccc3)Oc3c(C)ccc(C)c32)cc1 (stereo unspecified),89*,7,88,12,-2
SMILES,SKKanGAS inh,Platelet DG rel,Yeast superoxide,PolyA inh,Calb FLC
Cc1ccc(C2CC(c3ccccc3OC(F)F)Nc3ncnn32)cc1 (stereo unspecified),16,51*,91,8,-3
O=[N+]([O-])c1ccc(/C=C/c2ccc3cccc([N+](=O)[O-])c3n2)cc1,-1,3,82,-13,0
CCCCNc1c(-c2ccc(SC3CCCCC3)cc2)nc2cnccn12,nt,nt,113,nt,nt
O=C(CSc1nc2ccccc2o1)Nc1ccccc1N1CCCCCC1,59*,-4,82,6,-25
Cc1ccc(/C=N/NC(=O)Cc2ccc(Cl)cc2)c(O)c1,101*,12,97,2,-5
OC1CN=C2C=CC=CN2C1 (stereo unspecified),-4,54*,93,8,-17
CC1CCCN(C(=O)Cn2nnc(-c3ccc(S(C)(=O)=O)cc3)n2)C1 (stereo unspecified),-6,-2,100,10,10
O=C(CN1C(=O)CCC1=O)NNc1ccc2ccccc2c1,12,-8,135,-42,100*
Cc1c(C(=O)O)oc2ccc(S(=O)(=O)NCc3ccc(F)cc3)cc12,-2,3,75,14,2
Cn1c(-c2cnn(-c3ccccc3)c2N)n[nH]c1=S,4,61*,99,20,13
CCOc1ccc(-n2cc(-c3ccccc3)c3c(=S)nc[nH]c32)cc1,77*,2,132,-5,1
CCOc1ccc(OCC)c(NC(=O)CSc2nnc(C3CC3)n2CC)c1,-6,-9,98,-4,-5
CCOc1ccc(NC(=S)NNC(=S)Nc2cccc(C(F)(F)F)c2)cc1,51*,7,95,14,2
Cc1ccc(Cn2c(=O)cc(C(=O)O)c3ccccc32)cc1,0,-1,103,-10,0
COc1cccc(CN(C(=O)c2cc3ccccc3oc2=O)C2CC2)c1,-14,-8,103,-3,90*
Cc1cccc(Nc2nc(N)nc(CN3CCN(c4ccccc4F)CC3)n2)c1,72*,2,109,-14,10
COc1cccc(N=Nc2c(N)[nH]n3c(=O)cc(-c4ccccc4)nc23)c1,110*,-30,113,0,5
CN(C)c1nc(N/N=C/c2ccccc2O)nc(Nc2ccc(F)cc2)n1,93*,-3,98,-29,?
COc1cc(C#N)c(NS(=O)(=O)c2ccc3[nH]c(=O)sc3c2)cc1OC,2,-2,95,12,4
CC(=O)c1c(COC(=O)c2ccccc2)nc2ccccc2[n+]1[O-],-6,1,111,0,11
CCC(C)c1ccc(NC(=O)COc2c(F)c(F)c(C(F)(F)F)c(F)c2F)cc1 (stereo unspecified),67*,0,99,-10,-9
Cc1nnc(SCC2=C(C(=O)O)N3C(=O)C(NC(=O)Cn4nc(C(F)F)cc4C)C3SC2)s1 (stereo unspecified),112*,1,92,9,3
CCOC(=O)c1c(C)[nH]c(C(=O)C(C)OC(=O)c2cccc(OCc3c(C)noc3C)c2)c1C (stereo unspecified),50*,0,105,-3,-2
Cc1ccc(S(=O)(=O)NCCC(=O)OCC(=O)NC(=O)c2cccn2C)cc1,-12,61*,109,-14,5
COc1cc(/C=N/NC(N)=O)c(Br)cc1OCC(=O)Nc1ccccc1C,2,80*,100,1,-3
O=C(/C=C/c1cccc([N+](=O)[O-])c1)c1ccc([N+](=O)[O-])o1,86*,5,103,6,2

# Compound activity as filed in PubChem.
